# From the supplement of paper PMC11172423
# Unmarked numbers belong to inactive results.
# System: Falciformispora senegalensis CBS197.79
# Assay: growth relative to untreated control; higher = less inhibition, active = 20 or less
# Conditions: 25 µM
# In short: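 Compound at 100 or 25 µM was applied for 7 days at 37 °C to hyphal fragments of M. mycetomatis MM55 or F. senegalensis CBS197.79 in 96-well plates. Fragments were suspended in colourless RPMI 1640 with L-glutamine and MOPS at 68–72% transmission at 660 nm, and viability was read with MTS (2 h, 490 nm) or resazurin (600 nm). Growth is reported as blank-corrected metabolic activity relative to the blank-corrected untreated growth control.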
row,SMILES,growth
1,O=C(c1ccc(Nc2nccc(-c3cc(Cl)cc(C(F)(F)F)c3)n2)cc1)N1CC(O)C1,88.9%
2,Cc1ccc(Cl)cc1NC(=O)c1c(-c2ccccc2Cl)noc1C,79.7%
3,Nc1nc(Nc2ccc3c(c2)CC[C@@H](N2CCCC2)CC3)nn1-c1cc2c(nn1)-c1ccccc1CCC2,-3.21% (active)
4,OC1(CN2CCC(Oc3cccc(C(F)(F)F)c3)CC2)CCNC1 (stereo unspecified),98.5%
5,COc1ccc(-c2ccc3c(-c4ccc(F)cc4)cnc(N)c3c2)cn1,94.3%
6,CN(c1ncc2nc(Nc3cc(Cl)cc(C(F)(F)F)c3)n(C3CCNCC3)c2n1)C1CC1,90.9%
7,COc1cc2c3cc1Oc1c(OC)c(OC)cc4c1[C@@H](Cc1ccc(O)c(c1)Oc1ccc(cc1)C[C@@H]3N(C)CC2)N(C)CC4,99.1%
8,C[C@@H]1CCCN1CCc1cc2cc(-c3ccc(C#N)cc3)ccc2o1,98.4%
9,CCN1C(=O)N(CCC(C)C)C2(CCN(Cc3cc(O)cc(Cl)c3)CC2)C1=O,91%
10,O=C(Nc1ccc(Cl)c(C(F)(F)F)c1)Nc1ccc(Cl)c(C(F)(F)F)c1,99.4%
11,Cc1cnc2nc(NC3COc4ccccc43)nc(NC(C3CC3)C3CC3)c2c1 (stereo unspecified),83.2%
12,O=C(NC(CCO)C1CCCCC1)c1cc2ccc(C(F)(F)F)cc2[nH]1 (stereo unspecified),79.2%
13,Cc1cccc(C=NNc2cc(N3CCOCC3)nc(OCCc3ccccn3)n2)c1,82.1%
14,Nc1nc2ccccc2n1CC(O)c1ccc(Cl)cc1Cl (stereo unspecified),82.1%
15,CCOc1cc([C@@H](CS(C)(=O)=O)N2C(=O)c3cccc(NC(C)=O)c3C2=O)ccc1OC,99.4%
16,C[C@@H](O[C@H]1OCCN(Cc2n[nH]c(O)n2)[C@H]1c1ccc(F)cc1)c1cc(C(F)(F)F)cc(C(F)(F)F)c1,104%
17,CN(C)C[C]1[CH][CH][CH][C]1CNc1ccnc2cc(Cl)ccc12.[CH]1[CH][CH][CH][CH]1.[Fe],59.2%
18,CCc1ccc2c(c1O)CCN(C)C2Cc1ccccc1Cl (stereo unspecified),78.3%

row,SMILES,growth
1,Cc1nn(C2CCS(=O)(=O)C2)c(C)c1C1Nc2ccccc2C(=O)N1Cc1ccc2c(c1)OCO2 (stereo unspecified),84.3%
2,Cc1ccc(NC(=O)c2ccc(CN3CCN(C)CC3)cc2)cc1Nc1nccc(-c2cccnc2)n1,95.1%
3,Cc1cccc(-c2noc(-c3ccccc3)n2)c1,86.3%
4,CC(C)(C)NC(=O)N[C@H](C(=O)N1C[C@H]2[C@@H]([C@H]1C(=O)NC(CC1CCC1)C(=O)C(N)=O)C2(C)C)C(C)(C)C (stereo partly specified),103%
5,COc1ccc(C(=O)N2CCC3(CC2)C(=O)N(CC(=O)NCC2CCCCC2)CN3c2ccccc2)c(OC)c1,91.9%
6,CC(C)(C)NCc1cc(Nc2ccnc3cc(Cl)ccc23)c2c(c1O)CCCC2,106%
7,O=C(Nc1ncccc1O)c1ccc(N2CCOCC2)nc1,90%
8,CCCCCOc1ccc(-c2ccc(-c3ccc(C(=O)N[C@H]4C[C@@H](O)[C@@H](O)NC(=O)[C@@H]5[C@@H](O)[C@@H](C)CN5C(=O)[C@H]([C@@H](C)O)NC(=O)[C@H]([C@H](O)[C@@H](O)c5ccc(O)cc5)NC(=O)[C@@H]5C[C@@H](O)CN5C(=O)[C@H]([C@@H](C)O)NC4=O)cc3)cc2)cc1,84.5%
9,CCC1=C(c2ccc(C)cc2)S(=O)(=O)N=C1N1CCC(C(=O)NCCN2CCCCC2C)CC1 (stereo unspecified),86.3%
10,CS(=O)(=O)NC1CCN(C(=O)c2ccc(Nc3nccc(-c4cc(Cl)cc(C(F)(F)F)c4)n3)cc2)C1 (stereo unspecified),93.2%
11,Clc1ccc2c(N3CCN(CCCN4CCN(c5ccnc6cc(Cl)ccc56)CC4)CC3)ccnc2c1,104%
12,CCN1CCC(c2cc(C)c3nc(-c4cc5c(C)nc(C)cn5n4)cc(=O)n3c2)CC1,104%
13,O=C(Nc1ccc([N+](=O)[O-])cc1Cl)c1cc(Cl)ccc1O,0% (active)
14,FC(F)(F)c1ccnc(Nc2cn3cc(-c4ccc(N5CCOCC5)nc4)ccc3n2)n1,91.1%
15,CN(C)CCCN1c2ccccc2CCc2ccc(Cl)cc21,51.5%
16,NS(=O)(=O)OC[C@@H]1C[C@@H](n2ccc3c(N[C@H]4CCc5ccccc54)ncnc32)C[C@@H]1O,112%
17,CCO[C@@H]1[C@@H](OC)[C@H](C)O[C@@H](O[C@@H]2C[C@H]3CC[C@@H]4[C@@H](C=C5C(=O)[C@H](C)[C@@H](O[C@H]6CC[C@H](N(C)C)[C@@H](C)O6)CCC[C@H](CC)OC(=O)C[C@H]54)[C@@H]3C2)[C@@H]1OC,96.5%
18,CC[C@H](NC(=O)c1cc2c(F)cccc2[nH]1)c1ccccc1,77.9%
